Results reported in PubChem BioAssay AID485298 (National Center for Advancing Translational Sciences (NCATS), 2010).
Values joined by “and” are separate entries in the source; they are usually repeats but may differ in a detail not shown here. Equal entries are not always repeated. The campaign covered roughly 320,000 compounds. About 740 (0.23%) were called active. About 2% were inconclusive and are not listed. Calls follow the shape of the dose curve; as a rule, active = well fitted activation curve with a large enough effect; inconclusive = small, poorly fitted or top-dose-only effect; inactive = no such curve, though single readings can be large or run the other way. Shown is part of a subset that was picked to be rich in actives. A structure can be active in one record and inactive in another.

test: qHTS Assay for Small Molecule Inhibitors of Mitochondrial Division or Activators of Mitochondrial Fusion; also: nearly all actives have a fitted effect of over 45% in size;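 as to growth rescue (activation): temperature-sensitive fusion mutants such as fzo1-1 at 37 °C on non-fermentable ethanol glycerol medium; % of control where 0% means no effect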; details: S. cerevisiae fusion-defective mutant growth rescue, CellTiterGlo 48 h; series mostly up to 46.1 µM; growth rescue (activation): at the top concentration
Method in brief: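 Growth-rescue viability read-out: after 48 h at the non-permissive 37C in glycerol/ethanol YPEG, yeast mitochondrial fusion mutants are measured by CellTiterGlo luminescence; compounds (23 nl pinned per well) restoring growth score as division inhibitors or fusion activators.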
Potency is read from the fitted curve at half-maximal effect.

Compound | growth rescue (activation) | Potency
Cc1cc(F)ccc1S(=O)(=O)Nc1ncnc2scc(-c3ccc(F)cc3)c12 | -7.34% (inactive) | 
O=C(O)C(NS(=O)(=O)c1cccc2nsnc12)c1ccccc1 (centres undefined) | 0.207% (inactive) | 
Cc1ccsc1/C=C1\SC(N2CCOCC2)=NC1=O | 1.79% (inactive) | 
O=S(=O)(Nc1ccc2nc(N3CCOCC3)sc2c1)c1ccccc1 | 9.86% (inactive) | 
CCOc1ccc(/C(O)=C2\C(=O)C(=O)N(c3ccc(OC)cc3)C2c2ccccc2[N+](=O)[O-])cc1 (centres undefined) | -5.38% (inactive) | 
COc1ccc(Nc2ncnc3ccc(Br)cc23)c(OC)c1 | 2.1% (inactive) | 
CC(C)(C)CC(=O)Nc1nnc(SCC(=O)NCc2cccs2)s1 | -2.23% (inactive) | 
O=C(NCCc1ccc(Cl)cc1)c1cccc(N2CCCC2=O)c1 | -2.8% (inactive) | 
Cc1ccc2c(N)c(C(=O)c3ccccc3)sc2n1 | 23.8% (inactive) | 
NC(=O)C1CCN(Cc2nc3c(Br)cc(Br)cc3c(=O)[nH]2)CC1 | 1.78% (inactive) | 
CC1CCCCC1NC(=O)CO/N=C/c1ccc(OC(F)F)cc1 (centres undefined) | -0.219% (inactive) | 
CCC1=Nc2cc(C(=O)NCCCOC(C)C)ccc2Sc2ccc(C)cc21 | 0.504% (inactive) | 
COc1ccc([C@H]2CC(=O)C=C(c3ccc(CO)cc3)C2)cc1 | 10.6% (inactive) | 
CN(C)C(=O)c1ccc(NC(=O)c2ccccc2-c2ccccc2)cc1 | -1.29% (inactive) | 
O=C(c1ccc(CSc2ccccc2)cc1)N1CCCCCC1 |  | 10 µM (active)
COc1cc2ccccc2cc1C(=O)Nc1ccccc1C | 1.86% (inactive) | 
Cc1ccc(S(=O)(=O)N2CCCC(C(=O)N3CCN(C)CC3)C2)cc1 (centres undefined) | -0.935% (inactive) | 
COc1cc(C2NC(=O)NC(c3ccccc3)=C2C(C)=O)c(Br)cc1OCC(N)=O (centres undefined) | 2.71% (inactive) | 
CC1CC2C3CCC4=CC(=O)C=C[C@]4(C)[C@@]3(F)[C@@H](O)C[C@]2(C)[C@@]1(O)C(=O)CO (some centres undefined) | -2.79% (inactive) | 
O=C1CN(C(=O)CN2C(=O)NC3(CCCCC3)C2=O)c2ccccc2N1 | -1.41% (inactive) | 
O=C(N/C(=C\c1ccc([N+](=O)[O-])cc1)C(=O)N1CCCCC1)c1ccco1 | 5.8% (inactive) | 
CN(C)c1cc2c(Nc3ccc4c(cnn4Cc4ccccc4)c3)ncnc2cn1 |  | 18.4 µM (active)
COc1cc(NC(=O)CSc2nc3nc(C)c(Cc4ccc(C)cc4)c(C)n3n2)cc(OC)c1OC | -1.46% (inactive) | 
Cc1ccc(N2CCN(/N=C/c3cccs3)CC2)cc1 | -2.37% (inactive) | 
CCCC1=Nc2cc(C(=O)NCCN3CCCC3)ccc2Sc2ccccc21 | -5.25% (inactive) | 
CC(C)Nc1ncnc2c1nnn2Cc1ccccc1 | 2.53% (inactive) | 

Compound | growth rescue (activation) | Potency
Nc1ccc(Nc2cc(O)c3ncccc3c2)cc1 | -3.21% (inactive) | 
CC(CN1CCOCC1)OC(=O)c1ccc(Cl)cc1Cl (centres undefined) | -1.69% (inactive) | 
Cc1ccc(C(=O)NC(=S)Nc2ccc3[nH]c(=O)[nH]c3c2)cc1C | -3.82% (inactive) | 
CN(C)c1nc(N)nc(CSc2nnnn2-c2cccc3ccccc23)n1 | 3.52% (inactive) | 
Cc1cccc2cc3c(N)c(C(=O)N4CCCc5ccccc54)sc3nc12 |  | 17.8 µM (active)
CCc1nc2sc(C(=O)O)c(N)c2c2c1CCCC2 | 2.87% (inactive) | 
COC(=O)c1c(NC(=O)CSc2nncs2)sc2c1CCCCC2 | 21.5% (inactive) | 
CSCC(NS(=O)(=O)c1ccc(C)cc1)C(=O)O (centres undefined) | 1.27% (inactive) | 
COc1cc(C2CC(=O)c3cnc(NC(C)=O)nc3C2)cc(OC)c1OC (centres undefined) | 0.0051% (inactive) | 
COc1ccc(S(=O)(=O)N2CCN(CC(=O)N3c4ccccc4CC3C)CC2)cc1OC (centres undefined) | -2.4% (inactive) | 
CN(c1ccccc1)S(=O)(=O)c1cc(C(=O)OCC(=O)N2CCN(C(=O)c3ccco3)CC2)ccc1Cl | 5.81% (inactive) | 
CC(=O)OCCOCn1cnn2c(=O)c(Br)c(C)nc12 | -1.24% (inactive) | 
Oc1ccc(Cn2cc[nH]c2=S)cc1 | -1.97% (inactive) | 
CCC(C)(C)n1nnnc1C(c1cccs1)N1CCN(c2nc3ccccc3s2)CC1 (centres undefined) |  | 10 µM (active)
CCc1c(C)[nH]c(=S)c(C#N)c1C | 0.532% (inactive) | 
O=C1CCCC2=C1C(c1cccs1)CC(=O)N2c1ccc(F)cc1 (centres undefined) | 3.59% (inactive) | 
CCCS(=O)(=O)N1CCCC(C(=O)N2CCN(c3ccccc3)CC2)C1 (centres undefined) | -0.889% (inactive) | 
CCOc1ccc(-n2nc3ccc(NC(=O)c4ccc(OC)c(Cl)c4)cc3n2)cc1 | -4.29% (inactive) | 
Cc1c(C(=O)N2CCCc3ccccc32)oc2ccccc12 | 13.2% (inactive) | 
Cc1csc(=NC(=O)c2ccccc2)n1CCO | -5.75% (inactive) | 
CCOC(=O)C(=CNNc1ccsc1C(=O)OC)C(=O)OCC | -8.56% (inactive) | 
CCOC(=O)/C=C/C(=O)OCC(=O)NC(c1ccccc1)c1ccccc1 | -0.211% (inactive) | 
CCC(=O)Nc1ccc(-c2ccc(N3CCCCC3)nn2)cc1 |  | 17.8 µM (active)
Oc1cc2c(cc1O)CN(C(=S)NCCc1ccc(Cl)cc1)CCC2 |  | inactive and 18.4 µM (active)
COc1ccc(OCCNS(=O)(=O)Cc2ccccc2)cc1 | -4.23% (inactive) | 
O=C(C1CCCN(S(=O)(=O)c2ccccc2)C1)N1CCN(c2ccc(F)cc2)CC1 (centres undefined) |  | 3.98 µM (active)

Compound | growth rescue (activation) | Potency
Cc1ccc(NC(=O)Cn2nnc3sc4c(c3c2=O)CCC(C)C4)cc1 (centres undefined) | -0.959% (inactive) | 
COc1ccc(CNC(=O)CNC(=O)c2sc3ccccc3c2Cl)cc1OC | -3.78% (inactive) | 
C[N+](C)(CCCCCC[N+](C)(C)CCCN1C(=O)c2cccc3cccc(c23)C1=O)CCCN1C(=O)c2cccc3cccc(c23)C1=O |  | inactive and 16.4 µM (active)
Cc1ccc2nnn(Cc3cccc(C(C)(C)C)c3O)c2c1 |  | 12.6 µM (active)
Cc1csc(OCC(=O)Nc2ccc(C)c(C)c2)n1 | 5.43% (inactive) | 
CC(=O)Nc1ccc(C(=O)Nc2cccc(S(=O)(=O)NC3=NCCC3)c2)cc1 | 0.424% (inactive) | 
O=C(COC(=O)c1ccccc1Cl)NC1CCCCCCC1 | 13.9% (inactive) | 
COC(=O)C(C)N=Cc1ccccc1 (centres undefined) | 1.48% (inactive) | 
COc1ccc([C@H]2CC(=O)C=C(c3ccc(C)cc3)C2)cc1 | 25.8% (inactive) | 
COC(=O)c1cc(S(=O)(=O)NCC2CCN(Cc3ccc(Cl)cc3)CC2)cn1C | 4.02% (inactive) | 
CCOc1ccc(/C=N/OCC(=O)NCc2cccs2)cc1 | -9.69% (inactive) | 
NC1CCN(O)C1=O (centres undefined) | -8.2% (inactive) | 
CCN(C(=O)CN1CCN(Cc2ccccc2)CC1)c1c(N)n(Cc2ccccc2)c(=O)[nH]c1=O | -42.3% (inactive) | 
COc1ccc(CCNC(=O)CN2C(=O)CCSc3ccccc32)c(OC)c1 | -10.5% (inactive) | 
CCc1ccc(Nc2ncc3c(n2)CC(c2ccco2)CC3=O)cc1 (centres undefined) |  | 11.2 µM (active)
Cc1ccc(S(=O)(=O)/N=C(/NC(=S)Nc2c(C)n(C)n(-c3ccccc3)c2=O)c2ccccc2)cc1 | 0.193% (inactive) | 
CCCC(C)NC(=O)C1CCN(C(=O)C2CC(=O)N(c3ccc(C)cc3)C2)CC1 (centres undefined) | -4.72% (inactive) | 
CC(C)(C)Cc1nnc(NC(=O)c2cc(-c3ccccc3)nc3ccccc23)s1 | 4.92% (inactive) | 
Cc1nc(COc2cc3oc(=O)cc(C)c3cc2Cl)cs1 | 3.56% (inactive) | 
O=C(CCCCCN1C(=O)c2cccc3cccc(c23)C1=O)NCc1ccco1 | -12.7% (inactive) | 
C=CCn1c(CCNC(=O)c2ccccc2F)nnc1SCC(=O)Nc1ccc(OC)cc1 | -3.75% (inactive) | 
CC1CCN(c2ccc(-c3ccc(NC(=O)c4ccco4)cc3)nn2)CC1 | 13.5% (inactive) | 
CS(=O)(=O)N1CCN=C1SCc1ccc(F)cc1 | 4.07% (inactive) | 
O=C(CN1C(=O)/C(=C\c2ccccc2F)SC1=S)Nc1nc2ccccc2s1 |  | 12.6 µM (active)
CC(=O)Nc1cccc(Nc2nc(-c3cccs3)nc3ccccc23)c1 | 27.5% (inactive) | 
C=CCn1nc(-c2ccccc2)c2c(C)onc2c1=O | 1.38% (inactive) | 

Compound | growth rescue (activation) | Potency
CN(C)CCN=c1cc(-c2ccccc2)oc2ccc(Cl)cc12 | -3.04% (inactive) | 
COc1cccc(-n2c(=O)c3c(C)c(C(=O)N(C)C)sc3n(CC(=O)NCCc3ccc(OC)c(OC)c3)c2=O)c1 | -2.48% (inactive) | 
CCOC(=O)c1c(CNCc2ccccc2F)c2sc(C)cc2n1C | -0.808% (inactive) | 
Cc1ccc(-n2c(SCC(=O)Nc3ncc(Cl)cc3Cl)nc3ccccc32)cc1 |  | 15.8 µM (active)
c1n[nH]c(NCc2ccc3c(c2)OCO3)n1 | -5.05% (inactive) | 
COc1cccc(/C=C2\Sc3ccc(C(=O)NCC4CCCO4)cc3N(C)C2=O)c1 (centres undefined) |  | 17.8 µM (active)
O=C1C=C(c2cccc(Cl)c2O)C[C@@H](c2ccc(F)cc2)C1 |  | 11.2 µM (active)
O=C1Nc2ccccc2/C1=C/c1ccnc2ccccc12 | 6.69% (inactive) | 
Cc1csc(=Nc2ccccc2)n1CCO | -1.72% (inactive) | 
CC(CN1CCOCC1)OC(=O)c1ccc(C(C)(C)C)cc1 (centres undefined) | 6.51% (inactive) | 
COc1ccc(C2CC(=O)Nc3c2c(=O)nc2c(C)cccn32)cc1OC (centres undefined) | -1.37% (inactive) | 
Cn1c(=O)c2c(n3c4ccccc4nc13)NC(=O)CC2c1cccc(Cl)c1 (centres undefined) | -2.06% (inactive) | 
CCCC(C)C(=O)OCC(=O)Nc1c(Br)cc(C)cc1Br (centres undefined) | 0.339% (inactive) | 
O=C(NCCCCCCCCCNC(=O)C(F)(F)F)C(F)(F)F | 3.56% (inactive) | 
O=C(c1ccc(S(=O)(=O)c2ccccc2)cc1)N1CCCCCC1 | 0.467% (inactive) | 
N#Cc1nc(Cc2cccc3ccccc23)oc1NCc1ccc2c(c1)OCO2 |  | 11.2 µM (active)
COc1ccccc1CN1CCCC(N2CCN(c3ccc(F)cc3)CC2)C1 (centres undefined) | -2.15% (inactive) | 
O=C1CSC(=O)N1CCOCCN1C(=O)CSC1=O | -3.76% (inactive) | 
Cn1cc(CCC(=O)NCc2ccc3c(c2)OCO3)c2ccccc21 | 4.45% (inactive) | 
C[C@H](NC(=O)c1ccccc1)C(=O)OCC(=O)c1c[nH]c2ccccc12 | -0.566% (inactive) | 
COc1ccc(Nc2nc(-c3cccnc3)nc3ccccc23)cn1 | 12.2% (inactive) | 
Cc1nc2sc(C(=O)c3ccccc3)c(N)c2c2c1CCCC2 |  | 14.1 µM (active)
CCCC(O)(CCC)C(=O)NN(C(=O)CCl)c1cccc(C)c1 | 2.11% (inactive) | 
CN(C)c1ccc(C(CNC(=O)c2ccc(F)cc2)c2c[nH]c3ccccc23)cc1 (centres undefined) |  | 15.8 µM (active)
O=S(=O)(c1cccc(C(F)(F)F)c1)N1CCN(c2cnccn2)CC1 | 6.36% (inactive) | 
CCC(C)(C)n1nnnc1CN1CCN(c2nc3ccc(C)cc3cc2C#N)CC1 | -0.559% (inactive) | 
